The supplement of paper PMC3334620
In all, about 33,000 sequences were measured (“E-score (-0.5 to 0.5)”: median about -0.015, highest 2% from about 0.3 on). For the sample, the highest values were picked, then their nearest neighbours and some sequences at random.

Molecular target: T1, Abf1 (UniProt P14164)
T1 sequence: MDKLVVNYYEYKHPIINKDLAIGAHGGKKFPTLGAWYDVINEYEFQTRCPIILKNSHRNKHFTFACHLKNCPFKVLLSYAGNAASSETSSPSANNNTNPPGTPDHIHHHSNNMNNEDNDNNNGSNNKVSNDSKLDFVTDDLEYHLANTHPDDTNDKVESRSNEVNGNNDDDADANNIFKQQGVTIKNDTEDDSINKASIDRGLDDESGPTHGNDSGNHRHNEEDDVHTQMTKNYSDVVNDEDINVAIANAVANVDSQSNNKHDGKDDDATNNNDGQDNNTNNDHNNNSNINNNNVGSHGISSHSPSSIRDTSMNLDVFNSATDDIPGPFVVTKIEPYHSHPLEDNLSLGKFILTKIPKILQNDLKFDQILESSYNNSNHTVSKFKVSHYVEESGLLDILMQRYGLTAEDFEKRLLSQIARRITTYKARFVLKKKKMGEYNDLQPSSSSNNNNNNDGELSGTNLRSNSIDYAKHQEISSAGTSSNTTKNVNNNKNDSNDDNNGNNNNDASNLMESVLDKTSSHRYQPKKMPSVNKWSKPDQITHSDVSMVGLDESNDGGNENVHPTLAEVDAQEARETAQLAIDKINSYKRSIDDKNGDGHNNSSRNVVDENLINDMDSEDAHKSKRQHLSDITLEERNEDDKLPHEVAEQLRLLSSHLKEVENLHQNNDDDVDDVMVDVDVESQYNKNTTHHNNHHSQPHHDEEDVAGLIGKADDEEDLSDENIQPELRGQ
Assay: PBM E-score (8-mer binding enrichment) (E-score (-0.5 to 0.5)); higher = stronger / more preferred TF binding
Details: protein concentration: 200 nM; construct: GST-full length
Experimental: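 Universal 'all 10-mer' protein binding microarrays (Agilent AMADID 015681) probed with GST-tagged S. cerevisiae TFs (full-length or DBD) made by in vitro transcription/translation (PURExpress), about 100-200 nM. Bound TF was detected with fluorescent anti-GST. Each ungapped 8-mer (which stands for itself and its reverse complement) is scored by the PBM enrichment score (E-score), a modified Wilcoxon-Mann-Whitney statistic from -0.5 to +0.5, computed with the Universal PBM Analysis Suite. Scale: above 0.35 generally sequence-specific binding.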

Sequence | PBM E-score
CGTGCGAG | 0.137
CGTGATAG | 0.221
CATGATAG | 0.0986
TCTCGTAA | 0.306
AGTGACAC | 0.382
AACGATAC | 0.32
CCTCCCAC | -0.188
ATACAACA | 0.0798
CCTACGAG | 0.163
AGCGATAG | 0.0445
TATTATGA | 0.0866
GGGTGAGA | -0.136
ATGATTGG | -0.094
ACTGCACG | -0.0217
CCCGTACC | 0.182
GACGTATA | 0.249
ACCCTACT | -0.231
CTCGCGAC | 0.238
ATATCATC | 0.408
ATATCGCC | 0.269
CCGCGAGA | -0.0337
CGTAGAAC | 0.118
AAACGACA | 0.321
AGCGTACA | -0.121
AGTGACAT | 0.43

Sequence | PBM E-score
GTTCGAAC | 0.21
GTTACTCA | 0.0462
AACATCAC | 0.283
AGGGTGGG | -0.0843
ACAGCTAG | -0.181
AAGATGAC | 0.313
TACGATAA | 0.179
TATCATCA | 0.385
CCTTAAGC | -0.123
TAGTACCA | -0.0108
GTATGATA | 0.327
AAAATCAA | 0.0207
ATGATACC | 0.291
ATATGTCA | 0.289
CCGGGTGA | 0.12
CCTCACTC | 0.0309
CTGCCGTA | 0.122
AGACGAAA | 0.296
ACGATGAA | 0.2
ATCACGGA | 0.246
ATTAGTGC | 0.148
CAGTGACC | 0.132
GTGATCAA | 0.392
ACCAAGAA | -0.00575
TAGTGTGA | 0.137

Sequence | PBM E-score
GGCTTTAC | -0.225
AGTACAAA | 0.101
ATATCGTC | 0.336
TGATGAAA | 0.0461
CATTTATC | 0.222
CGTGATGC | 0.0552
TGATATAA | 0.281
GTACGGCA | 0.222
ATCGCGAT | 0.411
GATCACTA | 0.389
GCAATGAC | 0.245
CTGTACAA | 0.109
ATAGTGAG | 0.069
AGCACTAA | 0.154
AATAAAAT | 0.2
GGGGACGA | 0.135
GAAGAAAC | -0.133
CCCGACGA | 0.196
GAACGCGA | -0.146
GTCGACGA | 0.26
CGGTGAAA | 0.186
ACGATAAC | 0.224
ACACGATC | 0.25
CAGACCAA | -0.132
ATACTGTA | 0.0204

Sequence | PBM E-score
AACGATCT | 0.303
CAAACGGG | -0.0186
GCATGACA | 0.207
CTCGCATA | -0.0654
AGGGGTAT | -0.179
GTTCGTGA | 0.254
AAATCTAG | 0.045
AAGAATCT | -0.115
ATCACTGG | 0.332
AGTAGAAA | 0.168
CGGCAGGC | -0.0216
GCTTATCA | 0.0367
CGTACGGC | 0.396
ATCGTGCC | 0.276
ACCGTGCC | 0.0366
ATCCACGG | 0.316
ATTACGGA | 0.303
GATCGCCC | 0.0433
AACACCAC | 0.00166
ATGTGATA | 0.291
CACCGTAA | 0.101
CATTTTGG | 0.124
GTGTACTA | 0.165
ACGAAGAA | 0.288
AAAGGCAG | 0.17

Sequence | PBM E-score
ACATGACA | 0.256
GCTTCGTA | 0.313
GACGTAGA | 0.0745
AGTCGCTC | -0.106
GACTGAAA | -0.037
AGATGACA | 0.316
GTGCCATA | -0.14
AAGTTGTG | -0.0478
CTTCGTGA | 0.317
AGTCAGCC | -0.181
CACAACGC | -0.174
CGACGACC | 0.243
TAGGTCAA | 0.0576
AGACGATC | 0.113
GTCACTAA | 0.393
CAATATTG | 0.0635
AGTAGAGC | -0.168
ATTACGAA | 0.281
GAACTTCC | -0.12
GGAGCCTA | -0.064
GAACGACA | 0.296
CAACCTAC | -0.122
TCATGTCA | 0.332
ACCGTGCT | 0.139
TTAGCCAA | -0.00286

Sequence | PBM E-score
AGAAGGCG | -0.119
CACGAAAC | 0.272
CACGAACC | 0.185
TATTTCGA | 0.272
CTCCGGCC | -0.212
AGCTTGAC | -0.245
AACACAAC | -0.029
CACGACGC | 0.172
ATTTTACG | 0.322
GATCACGA | 0.301
ATCTACGA | 0.233
GAGAGTGA | 0.324
CAGCAGGA | -0.0545
ATGATACG | 0.305
TAGTGACA | 0.414
ATATCACA | 0.282
ATCGCGAA | 0.199
AAGGCGGC | -0.00603
AATGATCC | 0.0166
CGGCCAAC | -0.133
AGGCCTTG | -0.302
GCACGACC | 0.0772
ACCTGGCC | -0.0752
GACGAGTC | 0.241
GAACACAA | -0.0576

Sequence | PBM E-score
GATTATCC | 0.152
CCTGCGTC | -0.22
GGAAGGAC | 0.0147
ACGGTATC | 0.182
GAGTGACC | 0.207
AGATCATG | 0.262
AATTAATT | 0.00666
CAAGTTGA | -0.187
ACGTATAT | 0.193
CATCACCA | 0.176
ACCGCTCA | 0.0985
GACAATCC | 0.0976
CGTACGTA | 0.266
AACGAAGA | 0.188
GATACGAA | 0.309
ATCACTTG | 0.355
ATGATAGC | 0.24
GGAGATGA | 0.16
CAATGAGA | -0.0863
GGGACAAC | -0.0272
AAACTCTA | -0.144
ACCACTAA | -0.0853
GCTGATAA | 0.0596
